This passage reports growth results from PubChem BioAssay (NCI).

What all share (assay): NCI-60 one-dose screen, 48 h (100 = growth as untreated, 0 = no growth, -100 = all killed)
One assay concerns K-562 leukemia. As to conditions: 10 µM unless noted.
The next assay concerns MALME-3M melanoma. As to conditions: 10 µM unless noted.
Another assay deals with MDA-MB-231 breast. As to conditions: 10 µM unless noted.
The next assay has as its system SF-268 CNS. The following applies: 10 µM unless noted.
For another assay, the system named is SF-295 CNS. As to conditions: 10 µM unless noted.
The next assay relates to SF-539 CNS. As to conditions: 10 µM unless noted.
In another assay the test system is UACC-257 melanoma. As to conditions: 10 µM unless noted.
A further assay deals with M14 melanoma. As to conditions: 10 µM unless noted.
A further assay relates to HCT-15 colon. The following applies: 10 µM unless noted.
The next assay has as its system HT29 colon. The following applies: 10 µM unless noted.
The test system of the next assay is SNB-75 CNS. As to conditions: 10 µM unless noted.
For a further assay, the system named is SNB-19 CNS. The following applies: 10 µM unless noted.
Another assay has as its system U251 CNS. As to conditions: 10 µM unless noted.
In the next assay the test system is PC-3 prostate. As to conditions: 10 µM unless noted.
The subject of the next assay is SK-MEL-5 melanoma. The following applies: 10 µM unless noted.
The test system of a further assay is UACC-62 melanoma. As to conditions: 10 µM unless noted.
A further assay relates to LOX IMVI melanoma. The following applies: 10 µM unless noted.
The test system of a further assay is SK-MEL-28 melanoma. As to conditions: 10 µM.
The next assay deals with SK-MEL-2 melanoma. As to conditions: 10 µM unless noted.
The subject of another assay is RXF 393 renal. As to conditions: 10 µM unless noted.

The structures appear in SMILES notation. The panel holds about 83,000 compounds, 20% with a hit somewhere; the sample as a whole holds those more often.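 Single-concentration screen, 48 h exposure, 96-well plates. Endpoint: percent growth. Below 10 = active.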 Values without a mark were called inactive. The source made the active and inactive calls.

As to `O=C1/C=C/[C@@H](O)[C@@H]2C[C@@H](O)C[C@H]2/C=C/CCCCO1`, the growth with K-562 leukemia was 13.7%; with MALME-3M melanoma, 13.8%; with MDA-MB-231 breast it was -21.2% (active); with SF-268 CNS it was 11.7%; in the assay with SF-295 CNS, 21.9%; with SF-539 CNS it was 17.8%. Also, the growth in the assay on UACC-257 melanoma is 9.88% (active); in the assay with M14 melanoma it was 30.2%; with HCT-15 colon it was 19.8%; with HT29 colon it was 2.63% (active); in the assay with SNB-75 CNS it was 29.7%; in the assay with SNB-19 CNS, 28.7%. The growth with U251 CNS was 39.7%; with PC-3 prostate it was -17.5% (active); in the assay on SK-MEL-5 melanoma, -93.1% (active); in the assay with UACC-62 melanoma, 64.1%; with LOX IMVI melanoma it was 1.64% (active); in the assay with SK-MEL-28 melanoma it was -8.98% (active). In the assay with SK-MEL-2 melanoma, the growth is 8.85% (active).

For the compound `N#CC(C#N)=Cc1c(-c2ccccc2)[nH]c2ccccc12`, the growth with K-562 leukemia is 12.7%; in the assay on MALME-3M melanoma, 81.3%; with MDA-MB-231 breast it was 50.2%; in the assay with SF-268 CNS, 44.6%; in the assay on SF-295 CNS, 31.6%; in the assay with SF-539 CNS it was -11.7% (active). Moreover, the growth in the assay with UACC-257 melanoma was 52.3%; with M14 melanoma, 27.7%; with HCT-15 colon, 35.3%; in the assay with HT29 colon, 14.3%; in the assay with SNB-75 CNS, 2.62% (active); in the assay with SNB-19 CNS it was 37.8%. The growth is 32.1% with U251 CNS; 9.36% (active) in the assay with PC-3 prostate; 14.9% with SK-MEL-5 melanoma; 32.2% in the assay on UACC-62 melanoma; 48.3% in the assay on LOX IMVI melanoma; 42.7% in the assay on SK-MEL-28 melanoma. Further, in the assay with SK-MEL-2 melanoma, the growth was 45.7%.

Turning to `Cn1c2c(c(=O)[nH]c1=O)NC1=C(C(=O)c3ccccc31)C1(C=C(O)c3ccccc31)N2` (stereo not drawn), the growth was 112% with K-562 leukemia; 124% in the assay with MALME-3M melanoma; 105% in the assay on MDA-MB-231 breast; 103% in the assay on SF-268 CNS; 135% with SF-295 CNS; 107% in the assay with SF-539 CNS. Further, the growth in the assay on UACC-257 melanoma is 115%; in the assay on M14 melanoma it was 96.8%; in the assay with HCT-15 colon, 96.9%; with HT29 colon it was 113%; in the assay on SNB-75 CNS it was 92.1%; in the assay with SNB-19 CNS it was 114%. Moreover, the growth in the assay on U251 CNS was 103%; in the assay on PC-3 prostate, 94.1%; in the assay with SK-MEL-5 melanoma it was 111%; in the assay on UACC-62 melanoma, 116%; in the assay with LOX IMVI melanoma, 94.1%; in the assay with SK-MEL-28 melanoma, 148%. The growth with SK-MEL-2 melanoma is 107%.

For the compound `N#C/C(=C\c1c(-c2ccccc2)[nH]c2ccccc12)S(=O)(=O)c1ccccc1`, the growth with K-562 leukemia is 17.5%; with MALME-3M melanoma, 76.5%; in the assay on MDA-MB-231 breast, 47.2%; in the assay with SF-268 CNS it was 53%; in the assay on SF-295 CNS, 25.7%; in the assay on SF-539 CNS, -20.1% (active). Moreover, the growth is 73.8% in the assay on UACC-257 melanoma; 42.8% in the assay with M14 melanoma; 44.1% in the assay on HCT-15 colon; 18.3% in the assay on HT29 colon; 12.4% in the assay with SNB-75 CNS; 40.3% with SNB-19 CNS. Besides, the growth in the assay with U251 CNS was 33.4%; with PC-3 prostate it was 5.37% (active); in the assay on SK-MEL-5 melanoma it was 11.6%; in the assay with UACC-62 melanoma, 34.3%; in the assay on LOX IMVI melanoma it was 42.7%; in the assay on SK-MEL-28 melanoma, 52.4%. Besides, the growth with SK-MEL-2 melanoma was 46.6%.

Take `O=C(Nc1ccc(Cl)cc1)c1cc2ccccc2cc1OP(=O)(O)O`: the growth in the assay on K-562 leukemia was 27.1%; with MALME-3M melanoma, -16.3% (active); in the assay with MDA-MB-231 breast, 55.5%; in the assay on SF-268 CNS, 32%; in the assay with SF-295 CNS, -7.61% (active); in the assay with SF-539 CNS, 32.1%. The growth in the assay with UACC-257 melanoma is 15.7%; with M14 melanoma, 31.9%; in the assay on HCT-15 colon, 23.2%; in the assay on HT29 colon, 103%; in the assay with SNB-75 CNS, 24.2%; in the assay with SNB-19 CNS it was 21.6%. The growth with U251 CNS is 18.8%; in the assay on PC-3 prostate, 24.6%; with SK-MEL-5 melanoma, 3.56% (active); in the assay on UACC-62 melanoma, 35.4%; in the assay on LOX IMVI melanoma, 22.9%; in the assay with SK-MEL-28 melanoma, 35.9%. The growth in the assay with SK-MEL-2 melanoma was 7.63% (active).

As to `O=C(/C=C/c1ccccn1)c1ccc(OCc2nnc(-c3ccc(Cl)cc3)o2)cc1`, the growth with K-562 leukemia was -28.1% (active); in the assay on MALME-3M melanoma, 60.4%; with MDA-MB-231 breast, 33.4%; with RXF 393 renal, -71.7% (active); with SF-268 CNS, 28.6%; with SF-539 CNS, -4.02% (active). In addition, the growth was 56.5% in the assay on UACC-257 melanoma; 18.9% in the assay with HCT-15 colon; -62.5% (active) with HT29 colon; 50.8% with SNB-75 CNS; 52.3% with SNB-19 CNS; 58.9% in the assay with PC-3 prostate. Further, the growth in the assay with UACC-62 melanoma is 49.3%; in the assay with LOX IMVI melanoma it was -92.1% (active); in the assay on SK-MEL-28 melanoma, 53.8%; in the assay with SK-MEL-2 melanoma, 98.6%.

Take `COc1ccc(-n2c(C(O)c3ccccc3)n[nH]c2=S)cc1` (stereo not drawn): the growth in the assay on K-562 leukemia was 99.3%; in the assay on MALME-3M melanoma it was 94.9%; in the assay with MDA-MB-231 breast, 92.2%; with SF-268 CNS, 95.9%; in the assay with SF-539 CNS it was 101%; in the assay on UACC-257 melanoma, 90.4%. Also, the growth is 90% in the assay with M14 melanoma; 107% in the assay on HCT-15 colon; 113% in the assay with HT29 colon; 89.6% with SNB-75 CNS; 99.7% in the assay with SNB-19 CNS; 91.2% with U251 CNS. The growth is 120% in the assay with PC-3 prostate; 107% in the assay with SK-MEL-5 melanoma; 88.2% in the assay with UACC-62 melanoma; 91.4% in the assay with LOX IMVI melanoma; 115% in the assay with SK-MEL-28 melanoma; 96.7% with SK-MEL-2 melanoma.

As for `CSc1nc2c(c(=O)n1C)N=C1c3ccccc3C(=O)C1C(c1ccccc1)N2` (stereo not drawn), the growth in the assay with K-562 leukemia was 32.9%; in the assay on MALME-3M melanoma, 42.6%; in the assay on MDA-MB-231 breast it was 82.8%; with SF-268 CNS, 81.7%; in the assay with SF-295 CNS it was -10.6% (active); in the assay with SF-539 CNS, 68%. For the same compound, the growth in the assay on UACC-257 melanoma was 102%; in the assay with M14 melanoma, 62.2%; in the assay with HCT-15 colon, 62.4%; in the assay with HT29 colon, 52.2%; in the assay with SNB-75 CNS it was 50%; in the assay on SNB-19 CNS, 82.4%. In addition, the growth in the assay with U251 CNS was 74.5%; in the assay on PC-3 prostate, 64.9%; in the assay on SK-MEL-5 melanoma it was 69.2%; in the assay with UACC-62 melanoma it was 107%; in the assay with LOX IMVI melanoma, 74.5%; in the assay with SK-MEL-28 melanoma it was 72.5%. In addition, the growth with SK-MEL-2 melanoma is 66.2%.
